The results in this text go back to PubChem BioAssay (NCI).

The structures appear in SMILES notation. About 83,000 compounds went through this panel and 20% of them were active in at least one assay; those are over-represented in the sample as a whole.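 Single-concentration screen, 48 h exposure, 96-well plates. Endpoint: percent growth. Below 10 = active.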 A number with no mark means an inactive call. Calls of active or inactive are those of the source.

The first test has as its system HCC-2998 colon. Put plainly: NCI-60 one-dose screen, 48 h (100 = growth as untreated, 0 = no growth, -100 = all killed). The conditions noted are these: 10 µM unless noted.
`COc1cc(Cn2c(SCCC(=O)Nc3ccc(F)cc3)nc3ccccc3c2=O)cc(OC)c1OC`: the growth is 95.7%.
Still for that read-out and setting: under `O=C(O)c1cn(C2CC2)c2cc(N3CCN(S(=O)(=O)c4ccc(Cl)c(Cl)c4)CC3)c(F)cc2c1=O` stands 24.8%; under `COc1cc(NCCCN=C(N)NC(N)=NC(C)C)c2ncccc2c1`, 55.8%.
The same measure, in the same setting: then `O=C(O)c1cccc([N+](=O)[O-])c1/C=C/c1ccccc1`, with 103%; and `NC(CC(N)C(=O)O)C(=O)O` (stereo unspecified), with 99.3%; and `O=C(O)c1ccc(-n2c(=O)c3ccccc3c3ccccc3c2=O)cc1`, with 110%.
The same measure, in the same setting: then `COc1cc(Cn2c(SCC(=O)Nc3ccc(Cl)cc3)nc3ccccc3c2=O)cc(OC)c1OC`, with 93.2%; and `CN(C)c1ncc(-c2ccc(C(F)(F)F)cc2)c(NC2CCCCCC2)n1`, with 72.2%.
Consider `Nc1c(C(=O)Nc2ccccc2)sc2nc3c(cc12)CCCCC3`, for which the growth is 43.5%.
Still for that read-out and setting: then `CCn1cc(C(=O)O)c(=O)c2cc(F)c(N3CCN(S(=O)(=O)c4c(C)cc(C)cc4C)CC3)cc21`, with 82.5%; and `CCn1cc(C(=O)O)c(=O)c2cc(F)c(N3CCN(S(=O)(=O)c4ccc(Cl)cc4Cl)CC3)cc21`, with 30.6%.
Still for that read-out and setting: then `COC12CC(=O)C(C(C)=O)=C(O)C1(C)c1c(O)c(C)c(O)c(C(C)=O)c1O2` (stereo unspecified), with 65.9%; and `CCCC(C(=O)OCC)C(C)OC(=O)OCC` (stereo unspecified), with 103%.
On to `NC(=O)NC(=O)/C=C/C(=O)OCCCl`, for which the growth was 99.8%.
With `Cc1ccc(C2=NN(c3ccc(S(=O)(=O)NC(=O)NCc4ccccc4)cc3)C(c3ccc(N(C)C)cc3)C2)c(C)c1` (stereo unspecified), the growth was 27.7%.
Regarding `COc1ccc(-c2cn[nH]c2-c2cc(OC)c3c(c2)OCO3)cc1`, the growth was 16.8%.
Same read-out and setting: then `CCCCCCCCCCCCNC(=S)N/N=C/c1ccc(Cl)c(Cl)c1`, with 106%; and `Oc1ccc(Cl)cc1-c1cc(-c2ccc(Cl)cc2)n[nH]1`, with 22%; and `COc1cc(NC(=O)CSc2nc3ccc(C)cc3c(=O)n2-c2ccccc2)cc(OC)c1OC`, with 97.5%.
Turning to `Clc1nc(-c2cccnc2)nc2sc3c(c12)CCCCCC3`, the growth was 107%.
As to `CCCCCCCCCCCCCCCCC(Br)C(=O)O` (stereo unspecified), the growth is 102%.
Still for that read-out and setting: under `CCN(Cc1ccccc1)c1ccc(SC#N)cc1` stands 94.1%; under `CCCCCC(=O)OCc1ccccc1`, 96.9%; under `COc1ccc(S(=O)(=O)N2CCN(c3cc4c(cc3F)c(=O)c(C(=O)O)cn4C3CC3)CC2)c(OC)c1`, 118%.
On the same count and under the same terms, then `COc1cc2nc(N3CCC[C@@H](NC4=CC(=O)c5ccccc5C4=O)C3)nc(N)c2cc1OC`, with 106%; and `COc1ccccc1CNCCCN1C(=O)c2ccc3c4c(ccc(c24)C1=O)C(=O)N(CCCNCCCCNCCCCN)C3=O`, with -4.93% (active).
In the case of `Cc1cc(C)c(S(=O)(=O)N2CCN(c3cc4c(cc3F)c(=O)c(C(=O)O)cn4C3CC3)CC2)c(C)c1`, the growth is 47.7%.
Still for that read-out and setting: then `COc1ccc(NC(=O)CSc2nc3ccccc3c(=O)n2-c2ccccc2C(F)(F)F)c(OC)c1OC`, with 118%; and `CNC(C)=O`, with 101%; and `CCN(CC)P(=O)(N(CC)CC)N(CCCSC/C=C(\C)CC/C=C(\C)CCC=C(C)C)CCCN1CCN(C)CC1`, with 104%.
On the same count and under the same terms, then `COc1ccc(NC(=O)CSc2nc3ccc(Cl)cc3c(=O)n2-c2ccccc2C(F)(F)F)c(OC)c1OC`, with 99%; and `O=S(=O)(O)CCl`, with 98.9%.
As for `COc1ccc(OC)c(C(=O)c2oc3ccc(Br)cc3c2N)c1`, the growth was 36.9%.
`COc1cc(NCCN=C(N)NC(N)=NC(C)C)c2ncccc2c1`: the growth is 82.9%.
Same read-out and setting: under `CC(=O)Nc1nc(C(=O)N2N=C(C)/C(=C/c3cccs3)C2=O)cs1` stands 108%; under `CC(C)[C@H](CO)Nc1nc(Nc2ccc(C(=O)NCCNS(=O)(=O)c3cccc4c(N(C)C)cccc34)c(Cl)c2)c2ncn(C(C)C)c2n1`, 15.7%; under `CCn1cc(C(=O)O)c(=O)c2cc(F)c(N3CCN(S(=O)(=O)c4cccc5ccccc45)CC3)cc21`, 31.6%.
For `O=C1Nc2ccc(Br)cc2C1=N/C=c1\[nH]c(=O)/c(=C/c2ccc(Cl)cc2)s1`, the growth is 118%.

In the next test the test system is KM12 colon. The test is described as above. The conditions noted are these: 10 µM unless noted.
Regarding `COc1cc(Cn2c(SCCC(=O)Nc3ccc(F)cc3)nc3ccccc3c2=O)cc(OC)c1OC`, the growth is 99.3%.
Regarding `O=C(O)c1cn(C2CC2)c2cc(N3CCN(S(=O)(=O)c4ccc(Cl)c(Cl)c4)CC3)c(F)cc2c1=O`, the growth was 14.6%.
Still for that read-out and setting: then `COc1cc(NCCCN=C(N)NC(N)=NC(C)C)c2ncccc2c1`, with 30.6%.
As to `O=C(O)c1cccc([N+](=O)[O-])c1/C=C/c1ccccc1`, the growth was 99.8%.
On to `NC(CC(N)C(=O)O)C(=O)O` (stereo unspecified), for which the growth is 113%.
For `O=C(O)c1ccc(-n2c(=O)c3ccccc3c3ccccc3c2=O)cc1`, the growth was 104%.
`COc1cc(Cn2c(SCC(=O)Nc3ccc(Cl)cc3)nc3ccccc3c2=O)cc(OC)c1OC`: the growth is 79.4%.
On the same count and under the same terms, then `CN(C)c1ncc(-c2ccc(C(F)(F)F)cc2)c(NC2CCCCCC2)n1`, with 54.4%; and `Nc1c(C(=O)Nc2ccccc2)sc2nc3c(cc12)CCCCC3`, with 12.2%; and `CCn1cc(C(=O)O)c(=O)c2cc(F)c(N3CCN(S(=O)(=O)c4c(C)cc(C)cc4C)CC3)cc21`, with 87.2%.
The same measure, in the same setting: then `CCn1cc(C(=O)O)c(=O)c2cc(F)c(N3CCN(S(=O)(=O)c4ccc(Cl)cc4Cl)CC3)cc21`, with 9.4% (active); and `COC12CC(=O)C(C(C)=O)=C(O)C1(C)c1c(O)c(C)c(O)c(C(C)=O)c1O2` (stereo unspecified), with 49.6%.
On the same count and under the same terms, then `CCCC(C(=O)OCC)C(C)OC(=O)OCC` (stereo unspecified), with 101%; and `NC(=O)NC(=O)/C=C/C(=O)OCCCl`, with 110%; and `Cc1ccc(C2=NN(c3ccc(S(=O)(=O)NC(=O)NCc4ccccc4)cc3)C(c3ccc(N(C)C)cc3)C2)c(C)c1` (stereo unspecified), with 34.5%.
With `COc1ccc(-c2cn[nH]c2-c2cc(OC)c3c(c2)OCO3)cc1`, the growth is 17.6%.
In the case of `CCCCCCCCCCCCNC(=S)N/N=C/c1ccc(Cl)c(Cl)c1`, the growth was 102%.
In the case of `Oc1ccc(Cl)cc1-c1cc(-c2ccc(Cl)cc2)n[nH]1`, the growth is 29.6%.
On to `COc1cc(NC(=O)CSc2nc3ccc(C)cc3c(=O)n2-c2ccccc2)cc(OC)c1OC`, for which the growth was 75.1%.
`Clc1nc(-c2cccnc2)nc2sc3c(c12)CCCCCC3`: the growth was 116%.
Regarding `CCCCCCCCCCCCCCCCC(Br)C(=O)O` (stereo unspecified), the growth was 111%.
Same read-out and setting: then `CCN(Cc1ccccc1)c1ccc(SC#N)cc1`, with 41.3%; and `CCCCCC(=O)OCc1ccccc1`, with 98.1%; and `COc1ccc(S(=O)(=O)N2CCN(c3cc4c(cc3F)c(=O)c(C(=O)O)cn4C3CC3)CC2)c(OC)c1`, with 91.1%.
For `COc1cc2nc(N3CCC[C@@H](NC4=CC(=O)c5ccccc5C4=O)C3)nc(N)c2cc1OC`, the growth was -35.2% (active).
Same read-out and setting: then `COc1ccccc1CNCCCN1C(=O)c2ccc3c4c(ccc(c24)C1=O)C(=O)N(CCCNCCCCNCCCCN)C3=O`, with 5.46% (active); and `Cc1cc(C)c(S(=O)(=O)N2CCN(c3cc4c(cc3F)c(=O)c(C(=O)O)cn4C3CC3)CC2)c(C)c1`, with 60.7%; and `COc1ccc(NC(=O)CSc2nc3ccccc3c(=O)n2-c2ccccc2C(F)(F)F)c(OC)c1OC`, with 101%.
On to `CNC(C)=O`, for which the growth was 106%.
On to `CCN(CC)P(=O)(N(CC)CC)N(CCCSC/C=C(\C)CC/C=C(\C)CCC=C(C)C)CCCN1CCN(C)CC1`, for which the growth is 108%.
The same measure, in the same setting: then `COc1ccc(NC(=O)CSc2nc3ccc(Cl)cc3c(=O)n2-c2ccccc2C(F)(F)F)c(OC)c1OC`, with 95.7%; and `O=S(=O)(O)CCl`, with 105%.
Still for that read-out and setting: then `COc1ccc(OC)c(C(=O)c2oc3ccc(Br)cc3c2N)c1`, with 30.6%; and `COc1cc(NCCN=C(N)NC(N)=NC(C)C)c2ncccc2c1`, with 29.9%; and `CC(=O)Nc1nc(C(=O)N2N=C(C)/C(=C/c3cccs3)C2=O)cs1`, with 110%.
`CC(C)[C@H](CO)Nc1nc(Nc2ccc(C(=O)NCCNS(=O)(=O)c3cccc4c(N(C)C)cccc34)c(Cl)c2)c2ncn(C(C)C)c2n1`: the growth is -9.33% (active).
For the molecule `CCn1cc(C(=O)O)c(=O)c2cc(F)c(N3CCN(S(=O)(=O)c4cccc5ccccc45)CC3)cc21`, the growth was 11.7%.
For `O=C1Nc2ccc(Br)cc2C1=N/C=c1\[nH]c(=O)/c(=C/c2ccc(Cl)cc2)s1`, the growth was 107%.
